# Measured values: PubChem BioAssay (NCI)
# The panel holds about 83,000 compounds, 20% with a hit somewhere; the sample as a whole holds those more often.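 Step 1: grow cells in 96-well plates. Step 2: add test compound at a single concentration. Step 3: incubate 48 h. Step 4: record percent growth.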 Active and inactive are the calls of the source.
# Tested on: HCT-15 colon
# Test: NCI-60 one-dose screen, 48 h (100 = growth as untreated, 0 = no growth, -100 = all killed)
# Conditions: 10 µM unless noted
# Experimental: Growth inhibition of the HCT-15 human tumor cell line is measured as a screen for anti-cancer activity. Cells are grown in 96 well plates and exposed to the test compound for 48 hours. Compounds are tested at a single concentration, which is 10^-5 M for most compounds. The reported endpoint is percent growth (GI% or GIPRCNT), where numbers from 0 - 100% represent growth inhibition, and numbers from -100% - 0 represent cell death. For example, a value of 40 represents 60% growth inhibition. A value of 0 means no net growth occurred over the course of the experiment. A value of -40 indicates 40% of cells at the beginning of the experiment died by the end of the experiment. A value of -100 means all cells are dead at the end of the experiment.
# NCI-60 Human Tumor Cell Lines Screen was performed using the standard one-dose NCI protocol, which is described in more detail at https://dtp.cancer.gov/discovery_development/nci-60/default.htm.
# Compounds with GIPRCNT values below 10 were considered active. Activity score was based on GIPRCNT using the following formula: […]
# Score is 0 for GIPRCNT values of 100 or above, 50 for GIPRCNT values of 0, and 100 for GIPRCNT values of -100.
row,SMILES,growth
1,COc1ccc2nc(NC(=O)c3cccnc3Nc3ccc(S(N)(=O)=O)cc3)sc2c1,94.2% (inactive)
2,CN1CCN(Cc2ccc(NC(=O)c3ccc(C(C)(C)C)c(C#Cc4cnc5cccnn45)c3)cc2C(F)(F)F)CC1,-73.2% (active)
3,C=C(C)C1CCC2(C)OC2C1 (stereo not given),112% (inactive)
4,N#Cc1c(-c2ccc(Cl)cc2)nc(NCCO)[nH]c1=O,102% (inactive)
5,O=c1ccc(N=Nc2ccc([N+](=O)[O-])cc2)ccc1O,13.2% (inactive)
6,C=C(C)[C@@H]1CC[C@]2(N=C=O)CC[C@]3(C)[C@H](CC[C@@H]4[C@@]5(C)Cc6c([nH]c7ccccc67)C(C)(C)[C@@H]5CC[C@]43C)[C@@H]12,47% (inactive)
7,COc1ccc(-c2conc2-c2ccccc2)cc1,17.9% (inactive)
8,COc1ccc(/C=C/c2c(C(=O)/C=C/c3ccc(Cl)cc3)c(C)nc3ccccc23)cc1,-0.536% (active)
9,CCN1C(=O)N(CC)C2Nn3c(s/c(=C4\C(=O)N(CC(C)C)c5ccccc54)c3=O)=NC21 (stereo not given),27.3% (inactive)
10,C=C1CC[C@H](C(C)C)[C@@H]2[C@H]1[C@H]1CC(=C)[C@@H](O)CC[C@@](C)(O)[C@@H]2O1,107% (inactive)
11,CCCCCCn1c(-c2ccc(C(=O)O/N=C(\N)c3ccc4ccccc4c3)cc2)nc(-c2ccccc2)c1-c1ccccc1,49.3% (inactive)
12,CCCCCCCCCCCCCCCCCCOc1ccc(CC(=O)OCC[N+](C)(C)C)cc1,102% (inactive)
13,c1ccc(Cc2nn3cc(-c4ccccc4)nc3s2)cc1,95.1% (inactive)
14,COc1ccc(/C=N/Nc2cc(=O)[nH]c3ccc(C)cc23)cc1,87.9% (inactive)
15,CCN(CC)CCNc1nc2ccccc2c2c(=O)c3cc(Cl)ccc3sc12,39.8% (inactive)
16,Cc1ccc2c(n1)C(=O)C(Cl)=C(Nc1ccccc1C(C)C)C2=O,27.6% (inactive)
17,CCCCOc1ccc(/C=N/NC(N)=S)cc1,55.7% (inactive)
18,COc1ccc2c(c1OC)C(=O)O[C@H]2[C@H]1c2c(cc3c(c2OC)OCO3)CCN1C,95.6% (inactive)
19,COc1cc(/C=C/C(=O)/C=C/c2cc(OC)c3c(c2OC)OCO3)c(OC)c2c1OCO2,31.9% (inactive)
20,COc1cccc(-c2nn(-c3ccccc3)cc2-c2ccnc(N3CCOCC3)c2)c1,85.9% (inactive)

row,SMILES,growth
1,Oc1c(I)cc(I)cc1CNCCCN(Cc1ccccn1)Cc1ccccn1,-37.7% (active)
2,NC1=NC(c2cccc(Br)c2)c2sc3ccc(Cl)cc3c2N1 (stereo not given),103% (inactive)
3,COc1ccc2c(c1)/C(=C/c1sc(=S)n(Cc3ccco3)c1O)C=N2,17.8% (inactive)
4,NCCCNc1nc2ccccc2c2c(=O)c3cc(F)cc(F)c3sc12,77% (inactive)
5,COc1ccccc1/C=C1\Oc2cc(OCCN3CCC(Cc4ccccc4)CC3)ccc2C1=O,52.5% (inactive)
6,O=C(/C=C/c1ccc([N+](=O)[O-])o1)NNC(=O)c1cc2ccccc2cc1O,-62.7% (active)
7,COc1ccc(-c2cc(-c3cc(OC)c(OC)c(OC)c3)nc(N3CCOCC3)c2C#N)cc1,66.6% (inactive)
8,Cc1ccc(C(CC(=O)O)c2c(C)[nH][nH]c2=O)cc1 (stereo not given),103% (inactive)
9,FC(F)(F)c1cc(Nc2ccc3c(OCCCN4CCOCC4)cccc3n2)ccc1Cl,-39.8% (active)
10,Cc1nc(/N=C(\N)NC(=O)Nc2cccc(Cl)c2)sc1C,32% (inactive)
11,C(=N/Nc1ncnc2nc[nH]c12)/c1ccccn1,35.4% (inactive)
12,CCCCCCCCCCCCCCCCCCOc1ccccc1CC(=O)OCC[N+](CC)(CC)CC,80.9% (inactive)
13,Nc1nc(Cl)cc(=O)n1Cc1ccccc1,98.3% (inactive)
14,O=C(O)C(c1ccccc1)N1C(=O)CSC1=S (stereo not given),103% (inactive)
15,CCCCC[C@H](O)C/C=C1/C(=O)C=C[C@@H]1C/C=C\CCCC(=O)OC,20.8% (inactive)
16,OC(COc1ccccc1)CN1CCN(c2ccc(Cl)cc2)CC1 (stereo not given),115% (inactive)
17,Cc1c(C(=O)NCCN2CCOCC2)cn2ncnc(Oc3ccc(NC(=O)Nc4ccc(Cl)c(C(F)(F)F)c4)cc3)c12,21.8% (inactive)
18,Cc1oc2nc[nH]c(=O)c2c1C(=O)/C=C/c1ccc(Br)cc1,-27.4% (active)
19,Oc1ccc(CCl)c2cccnc12,36.6% (inactive)
20,O=C(CCc1nnc(-c2c(Cl)cccc2Cl)o1)c1nc2ccccc2[nH]1,81.5% (inactive)
